Data on 28 molecules can be found in the supplement of paper PMC13380429.

In assay [1] the test system is Vero E6 infected with SARS-CoV-2. The assay can be described thus: morphology score (similarity to uninfected cells); higher = more like uninfected cells. Conditions: 24 h.
The test system is the same in assay [2]. The assay can be described thus: SARS-CoV-2 infection rate relative to infected DMSO; higher = more infection, active = 60 or less. Conditions: 24 h.

Molecules are shown by their SMILES.

Molecule `COC[C@H](NC(=O)c1cnc(C)s1)C(=O)N[C@@H](COC)C(=O)N[C@@H](Cc1ccccc1)C(=O)[C@@]1(C)CO1` [oprozomib] (0.833333 µM) yielded a morphology score in assay [1] of -0.312. The SARS-CoV-2 infection rate in assay [2] was 108% (inactive).
For the molecule `O[C@@H](COc1cccc2ncccc12)CN1CCN([C@@H]2c3ccccc3[C@@H]3[C@H](c4ccccc42)C3(F)F)CC1` [zosuquidar] (0.833333 µM), in assay [1], the morphology score came to 0.0321. Also, the SARS-CoV-2 infection rate in assay [2] was 108% (inactive).
Taken in the same sequence, the figures for `CCOC(=O)Nc1ccc(NCc2ccc(F)cc2)cc1N` [Retigabine] (10 µM) were 0.067 and 106% (inactive).
The molecule `O=C(NS(=O)(=O)c1ccc(Br)s1)c1ccc(Cl)cc1Cl` [tasisulam] (10 µM) showed a morphology score in assay [1] of 0.161. For the same molecule, in assay [2], the SARS-CoV-2 infection rate is 109% (inactive).
In the case of `COc1ccccc1N1CCN(CCN2C(=O)CC3(CCCC3)CC2=O)CC1` (10 µM), the morphology score in assay [1] is -0.291. The SARS-CoV-2 infection rate in assay [2] was 116% (inactive).
The molecule `Cn1nccc1Nc1nccc(-c2ccn([C@H](CO)c3ccc(Cl)c(F)c3)c(=O)c2)n1` (0.833333 µM) yielded a morphology score in assay [1] of 0.0519. In assay [2], the SARS-CoV-2 infection rate was 106% (inactive).
As to `O=S(=O)(O)c1ccc(-c2c3nc(c(-c4ccc(S(=O)(=O)O)cc4)c4ccc([nH]4)c(-c4ccc(S(=O)(=O)O)cc4)c4nc(c(-c5ccc(S(=O)(=O)O)cc5)c5ccc2[nH]5)C=C4)C=C3)cc1` (10 µM), the morphology score in assay [1] was -0.0273. Besides, the SARS-CoV-2 infection rate in assay [2] is 102% (inactive).
Take `Cc1cc(NCCO)nc(-c2ccc(Br)cc2)n1` (10 µM): in assay [1], the morphology score came out at 0.269. Moreover, in assay [2], the SARS-CoV-2 infection rate is 101% (inactive).
In turn, `O=C(Nc1c(Cl)cncc1Cl)c1ccc(OC(F)F)c(OCC2CC2)c1` [roflumilast] (10 µM) showed a morphology score in assay [1] of 0.202. Also, the SARS-CoV-2 infection rate in assay [2] was 97% (inactive).
In assay [1], `Nc1ccc(S(=O)(=O)Nc2nccs2)cc1` [sulfathiazole] (10 µM) came in with a morphology score of 0.0413. In assay [2], the SARS-CoV-2 infection rate is 114% (inactive).
In assay [1], `CC1(C)S[C@@H]2[C@H](NC(=O)[C@H](N)c3ccccc3)C(=O)N2[C@H]1C(=O)O` [ampicillin] (10 µM) had a morphology score of 0.141. In addition, the SARS-CoV-2 infection rate in assay [2] was 102% (inactive).
`CC(C)[C@H](N)C(=O)OCCOCn1cnc2c(=O)nc(N)[nH]c21` [valaciclovir] (10 µM) gave a morphology score in assay [1] of -0.0293. In addition, in assay [2], the SARS-CoV-2 infection rate is 116% (inactive).
Consider `Fc1ccc(C(OCCN2CCN(CCCc3ccccc3)CC2)c2ccc(F)cc2)cc1` [vanoxerine] (0.833333 µM), for which, in assay [1], the morphology score was found to be 0.275. In addition, in assay [2], the SARS-CoV-2 infection rate was 86% (inactive).
With `Cc1coc2c1C(=O)C(=O)c1c-2ccc2c1CCCC2(C)C` [tanshinone-IIA] (10 µM), the morphology score in assay [1] was determined as 0.159. For the same molecule, the SARS-CoV-2 infection rate in assay [2] is 102% (inactive).
Taken in the same sequence, the figures for `COc1ccccc1S(=O)(=O)Nc1ccc2c(c1)CN(C)C(=O)N2` (0.833333 µM) were -0.0409 and 108% (inactive).
Regarding `Cc1nc2c(-c3cnc(N)nc3)nc(N3CCOCC3)nc2n1C(C)C` (10 µM), the morphology score in assay [1] is -0.0616. Besides, in assay [2], the SARS-CoV-2 infection rate was 108% (inactive).
In the same order, the values of `C[n+]1c2cc(N)ccc2cc2ccc(N)cc21` [acriflavinium] (0.833333 µM) are 0.0932 and 98.5% (inactive).
Taken in the same sequence, the figures for `CCC[C@H](NC(=O)/C(C#N)=C/c1cccc(Br)n1)c1ccccc1` (0.833333 µM) were 0.143 and 108% (inactive).
In assay [1], `O=C(O)/C=C/c1ccc(O)c(O)c1` [caffeic-acid] (10 µM) yielded a morphology score of -0.0394. In addition, the SARS-CoV-2 infection rate in assay [2] is 110% (inactive).
The molecule `N=C(N)NC(=O)c1cnccn1` [pyrazinoylguanidine] (10 µM) gave a morphology score in assay [1] of 0.0685. In assay [2], the SARS-CoV-2 infection rate was 108% (inactive).
In assay [1], `COc1ccc(CCCO[C@@H](Cn2ccnc2)c2ccc(OC)cc2)cc1` (0.833333 µM) displayed a morphology score of 0.00702. Also, the SARS-CoV-2 infection rate in assay [2] is 107% (inactive).
For `COc1cc(N2CCN(C(C)=O)CC2)ccc1Nc1ncc(Cl)c(Nc2ccc(N3CCN(C(C)=O)CC3)cc2OC)n1` (10 µM), the morphology score in assay [1] turned out to be 0.0828. For the same molecule, the SARS-CoV-2 infection rate in assay [2] is 114% (inactive).
Take `Cn1c(=O)c2c(ncn2CC(O)CO)n(C)c1=O` (stereo unspecified) [dyphylline] (10 µM): the morphology score in assay [1] was found to be 0.0342. In assay [2], the SARS-CoV-2 infection rate was 96% (inactive).
In the same order, the values of `CN(C)CCCOc1nn(Cc2ccccc2)c2ccccc12` [benzydamine] (10 µM) are 0.4 and 70.5% (inactive).
In assay [1], `N[C@@H](C(=O)N[C@@H]1C(=O)N2C(C(=O)O)=C(Cl)CC[C@H]12)c1ccccc1` [loracarbef] (10 µM) returned a morphology score of 0.167. Besides, the SARS-CoV-2 infection rate in assay [2] was 101% (inactive).
`CN(C)/N=N/c1[nH]cnc1C(N)=O` [dacarbazine] (10 µM) displayed a morphology score in assay [1] of 0.135. For the same molecule, the SARS-CoV-2 infection rate in assay [2] is 87% (inactive).
Taken in the same sequence, the figures for `C[C@H](NC(=O)/C(C#N)=C/c1cccc(Br)n1)c1ccccc1` (0.833333 µM) were -0.0278 and 118% (inactive).
Taken in the same sequence, the figures for `NCC1OC(C23CC4CC(CC(C4)C2)C3)Cc2c1ccc(O)c2O` (stereo unspecified) (0.833333 µM) were -0.0685 and 115% (inactive).
